{
  "source": "PubChem BioAssay (Tox21)",
  "note": "Records with an inconclusive call do not appear. The source made the active and inactive calls. Calls come from the whole dose curve; as a rule, active = well fitted inhibition curve with a large enough effect in the repeat runs; inconclusive = weak or mixed curves; inactive = no such curve, though single readings can be large or run the other way. % is set by controls: 0 for no effect and ±100 for the full control effect; potency is the fitted concentration of half-maximal effect.",
  "data": [
    {"target": "Cytochrome P450 1A2 (Homo sapiens) (UniProt P05177)", "sequence (P05177 whole entry, looked up)": "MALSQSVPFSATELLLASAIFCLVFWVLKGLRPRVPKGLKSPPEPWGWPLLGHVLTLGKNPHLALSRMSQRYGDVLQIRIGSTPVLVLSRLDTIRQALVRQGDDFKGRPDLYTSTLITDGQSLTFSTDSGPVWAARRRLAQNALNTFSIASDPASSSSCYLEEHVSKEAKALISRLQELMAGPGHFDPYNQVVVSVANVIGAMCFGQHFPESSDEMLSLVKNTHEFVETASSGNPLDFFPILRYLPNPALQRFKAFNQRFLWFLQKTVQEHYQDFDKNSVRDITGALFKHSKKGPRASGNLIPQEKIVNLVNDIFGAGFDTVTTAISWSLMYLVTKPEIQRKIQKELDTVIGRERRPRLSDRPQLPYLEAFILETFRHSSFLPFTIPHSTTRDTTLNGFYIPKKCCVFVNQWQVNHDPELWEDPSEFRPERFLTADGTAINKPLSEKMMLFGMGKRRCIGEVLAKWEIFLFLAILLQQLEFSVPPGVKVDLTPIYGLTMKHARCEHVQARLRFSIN", "assay": "Cytochrome P450 Family 1 Subfamily A Member 2 (CYP1A2) small molecule antagonists: luciferase reporter qHTS assay (AID 1671199); note: nearly all actives have a fitted effect of over 50% in size", "conditions": "P450-Glo CYP1A2 enzyme, luciferin luminescence, 1 h; series mostly up to 115 µM; activity change, negative = inhibition: at the top concentration", "from_the_text": "National Center for Advancing Translational Sciences [NCATS]\nU.S. Environmental Protection Agency [EPA]\nNational Institutes of Environmental Health Sciences [NIEHS]\nNational Toxicology Program [NTP]\nU.S. Food and Drug Administration [FDA]\nCytochrome P450 (CYP) enzymes are membrane-bound hemeproteins that play a key role in metabolism of drugs and xenobiotics. Evaluation of the effect of chemicals on CYP isozymes is useful to minimize the adverse drug reactions and toxicities in drug development process. Tox21 chemicals were tested for their effect on CYP enzyme activities by using P450-Glo (TM) screening systems (Promega Corporation, Madison, WI). These systems provide a luminescent method containing proluciferin substrates and are converted to luciferin products by CYP isozymes. The luciferin products formed are detected with a luciferin detection reagent, and the amount of light produced is proportional to CYP activity. P450-Glo (TM) CYP1A2 screening system (Catalog. No. V9770) was used to detect the compounds that interfere in CYP1A2 activity. The positive control compound used for CYP1A2 assay is furafylline (Sigma-Aldrich, St. Louis, MO).\nTox21 Assay Protocol Summary:\nTwo ul of enzyme-substrate mix was dispensed into medium binding white/solid 1536-well plates (Greiner Bio-One North America Inc., Monroe, NC) using a BioRaptr Flying Reagent Dispenser (FRD, Beckman Coulter, Brea, CA). Compounds dissolved in DMSO and positive control (furafyllline) were transferred to the assay plates at 23 nl using a Pintool station (Wako, San Diego, CA). The assay plates were incubated at room temperature for 10 min. Then 2 ul of NADPH regeneration solution was added to each well of the assay plates using an FRD and incubated at room temperature for 1 h. The reaction was stopped by adding 4 ul of detection reagent using an FRD and after 20 min incubation at room temperature the luminescence signal was measured using a ViewLux plate reader (Perkin Elmer, Shelton, CT). Data were expressed as relative luminescence units.", "values": [
      {"smiles": "Cc1c([N+](=O)[O-])cc2c(c1[N+](=O)[O-])C(C)(C)CC2(C)C", "Potency": "8.94 µM (active)"},
      {"smiles": "COP(=S)(NC(C)C)Oc1ccc(C)cc1[N+](=O)[O-]", "note": "(stereo not given)", "Potency": "11.2 µM (active)"},
      {"smiles": "Nc1c(Cl)c(Cl)c(Cl)c(Cl)c1Cl", "Potency": "1.3 µM (active)"},
      {"smiles": "CCOP(=S)(OCC)Oc1cc(C)nc(N(CC)CC)n1", "Potency": "3.56 µM (active)"},
      {"smiles": "CCn1cc[n+](C)c1", "note": "(tested in a mixture with another compound)", "activity change, negative = inhibition": "-19% (inactive)"},
      {"smiles": "CCCCCCC[CH2][Sn]([Cl])([Cl])[CH2]CCCCCCC", "Potency": "35.6 µM (active)"},
      {"smiles": "CCNS(=O)(=O)C(F)(F)C(F)(F)C(F)(F)C(F)(F)C(F)(F)C(F)(F)C(F)(F)C(F)(F)F", "activity change, negative = inhibition": "-15.5% (inactive)"},
      {"smiles": "CCC(C)Br", "note": "(stereo not given)", "activity change, negative = inhibition": "-5.31% (inactive)"},
      {"smiles": "CC#C[C@]1(O)CC[C@H]2[C@@H]3C[C@H](C)C4=CC(=O)CC[C@]4(C)[C@H]3CC[C@@]21C", "activity change, negative = inhibition": "7.8% [at 53 µM] (inactive)"},
      {"smiles": "c1ccc(Nc2ccc(Nc3ccccc3)cc2)cc1", "Potency": "31.6 µM (active)"},
      {"smiles": "Cc1ccc2cc3c(ccc4ccccc43)c3c2c1CC3", "Potency": "0.449 µM (active)"},
      {"smiles": "O=P(Cl)(Cl)Cl", "Potency": "23.9 µM (active)"},
      {"smiles": "CCN(CC)C(=S)S", "Potency": "40.3 µM (active)"},
      {"smiles": "CC(Cc1ccc(O)cc1)NCC(O)c1cc(O)cc(O)c1", "note": "(stereo not given)", "activity change, negative = inhibition": "13.8% [at 53 µM] (inactive)"},
      {"smiles": "NC(=O)C(Cl)Cl", "activity change, negative = inhibition": "-19.5% (inactive)"},
      {"smiles": "Nc1nc(N)c(N)c(N)n1", "Potency": "35.7 µM (active)"},
      {"smiles": "COP(=O)(OC)Oc1ccc([N+](=O)[O-])cc1", "activity change, negative = inhibition": "-27.7% (inactive)"},
      {"smiles": "CCC(C)Nc1c([N+](=O)[O-])cc(C(C)(C)C)cc1[N+](=O)[O-]", "note": "(stereo not given)", "Potency": "31.7 µM (active)"},
      {"smiles": "CCOP(=O)(OCC)Oc1cc(C)nc(C(C)C)n1", "Potency": "35.8 µM (active)"},
      {"smiles": "O=C(Cl)c1ccccc1F", "activity change, negative = inhibition": "-16.1% (inactive)"},
      {"smiles": "N#CC(C#N)=NNc1cccc(Cl)c1", "Potency": "8.94 µM (active)"},
      {"smiles": "S=C=NCCc1ccccc1", "Potency": "10.1 µM (active)"},
      {"smiles": "Nc1ccc(Cl)cc1C(=O)c1ccccc1F", "Potency": "15.5 µM (active)"},
      {"smiles": "CC(Cc1ccc2c(c1)OCO2)NO", "note": "(stereo not given)", "Potency": "6.11 µM (active)"},
      {"smiles": "CCOP(=S)(OCC)SC(CCl)N1C(=O)c2ccccc2C1=O", "note": "(stereo not given)", "Potency": "63.3 µM (active)"},
      {"smiles": "O=NN(CCO)CCO", "activity change, negative = inhibition": "-4.09% (inactive)"},
      {"smiles": "CC(Cl)CCl", "note": "(stereo not given)", "activity change, negative = inhibition": "-29.1% (inactive)"},
      {"smiles": "CCOC(=O)CCN(SN(C)C(=O)Oc1cccc2c1OC(C)(C)C2)C(C)C", "Potency": "22.4 µM (active)"},
      {"smiles": "O=[N+]([O-])c1ccccc1-c1ccccc1", "Potency": "1.59 µM (active)"},
      {"smiles": "COc1ccc2[nH]cc(CCN(C(C)C)C(C)C)c2c1", "Potency": "40.9 µM (active)"},
      {"smiles": "Cc1ccn2nc(S(=O)(=O)Nc3c(F)cccc3F)nc2n1", "activity change, negative = inhibition": "-30.9% (inactive)"},
      {"smiles": "FC(F)C(F)(F)OCC(Cn1cncn1)c1ccc(Cl)cc1Cl", "note": "(stereo not given)", "Potency": "7.06 µM (active)"},
      {"smiles": "CNN", "activity change, negative = inhibition": "-17.6% (inactive)"},
      {"smiles": "CCCCCON=O", "activity change, negative = inhibition": "-5.27% (inactive)"},
      {"smiles": "COP(=S)(OC)Oc1nc(Cl)c(Cl)cc1Cl", "Potency": "44.8 µM (active)"},
      {"smiles": "c1cc[n+]2c(c1)-c1cccc[n+]1CC2", "Potency": "30.9 µM (active)"},
      {"smiles": "COc1ccc2c3c1O[C@H]1[C@H](O)CC[C@H]4[C@@H](C2)N(C)CC[C@@]341", "activity change, negative = inhibition": "-7% (inactive)"},
      {"smiles": "CCOP(=S)(NC(C)C)Oc1ccccc1C(=O)OC(C)C", "note": "(stereo not given)", "Potency": "8.94 µM (active)"},
      {"smiles": "Clc1c(Cl)c(Cl)c(Cl)c(Cl)c1Cl", "activity change, negative = inhibition": "-10.9% [at 10.5 µM] (inactive)"},
      {"smiles": "Oc1cccc(Cl)c1Cl", "Potency": "35.7 µM (active)"}
    ]}
  ]
}
